{"source": "the supplement of paper PMC7858590", "note": "Values joined by “and” are separate entries in the source; they are usually repeats but may differ in a detail not shown here. Equal values may be shown once. ± gives the standard deviation of the averaged measurements. Whole data set: some 3,800 compounds, median “cell shape (eccentricity) Z-score vs DMSO control” near 1.1, cut for the lowest 2% near -4.7. This excerpt belongs to a sample that is enriched for the lowest values.", "data": [{"tested_on": "human monocyte-derived macrophages (M0)", "test": "cell shape (eccentricity) Z-score vs DMSO control; higher = more elongated, M2-like morphology", "settings": "20 µM; 24 h; macrophage state: M0 (M-CSF)", "description": "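Primary human monocyte-derived macrophages (M-CSF differentiated, pooled from 4 donors, 5000 cells/well in 384-well plates) were treated with each compound at 20 uM for 24 h, then fixed and stained with phalloidin/DAPI and imaged on an Opera Phenix (6 fields, about 1000 cells/well). Cell eccentricity was measured with CellProfiler, and a Z-score (t-test) was computed against 4 DMSO control wells in the same row. Negative values mean round (M1-like) cells and positive values mean elongated (M2-like) cells; the paper's hit cutoffs are Z <= -4 (M1) and Z >= 6 (M2). Scale: negative = round, M1-like.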", "values": [{"smiles": "COc1cc(O[C@@H]2O[C@H](CO[C@H]3OC[C@](O)(CO)[C@H]3O)[C@@H](O)[C@H](O)[C@H]2O)cc(OC)c1OC", "cell shape (Z-score)": 1.07}, {"smiles": "Nc1cc(-c2ccncc2)c[nH]c1=O", "cell shape (Z-score)": 0.0533}, {"smiles": "Nc1ncnc2c1c(-c1cccc(OCc3ccccc3)c1)cn2[C@H]1C[C@H](CN2CCCC2)C1", "cell shape (Z-score)": 6.27}, {"smiles": "CCCCc1ccc2[nH]c(NC(=O)OC)nc2c1", "cell shape (Z-score)": "-5.71 and -2.34"}, {"smiles": "C[C@H](NC(=O)/C(C#N)=C/c1ccc(O)c(O)c1)c1ccccc1", "cell shape (Z-score)": -2.26}, {"smiles": "C#CC1(OCC(O)CN2CCN(c3cccc(C(F)(F)F)c3)CC2)CCCCC1", "note": "(stereo unspecified)", "cell shape (Z-score)": -7.88}, {"smiles": "CCn1cc(C(=O)O)c(=O)c2cc(F)c(N3CCNCC3)nc21", "cell shape (Z-score)": -1.1}, {"smiles": "COc1ccc(C2Oc3cc(OC)ccc3CC2O)cc1", "note": "(stereo unspecified)", "cell shape (Z-score)": "1.66 ± 1.2"}, {"smiles": "C/C=C/C=C/C(=O)c1cc(C)c(O)c(C)c1O", "cell shape (Z-score)": 1.03}, {"smiles": "COCCCCC(=NOCCN)c1ccc(C(F)(F)F)cc1", "cell shape (Z-score)": -14.7}, {"smiles": "COc1ccc(C(=C2C(=O)Nc3ccccc32)c2ccc(OC)cc2)cc1", "cell shape (Z-score)": 1.61}, {"smiles": "CC(C)NC(=N)NC(=N)Nc1ccc(Cl)cc1", "cell shape (Z-score)": 0.874}, {"smiles": "C=C1CCC[C@]2(C)CC[C@@](O)(C(=C)C(=O)O)C[C@@H]12", "cell shape (Z-score)": -0.504}, {"smiles": "COCc1c(C(C)C)nc(C(C)C)c(/C=C/[C@@H](O)C[C@@H](O)CC(=O)O)c1-c1ccc(F)cc1", "cell shape (Z-score)": "10.1 ± 0.39"}, {"smiles": "CC(CN(C)C)CN1c2ccccc2Sc2ccccc21", "note": "(stereo unspecified)", "cell shape (Z-score)": -1.29}, {"smiles": "O=C(NOCC(O)CO)c1cc(Br)c(F)c(F)c1Nc1ccc(I)cc1F", "note": "(stereo unspecified)", "cell shape (Z-score)": -0.375}, {"smiles": "COc1cc(C(C)/C=C(/C)CC(=O)O)oc(=O)c1C", "note": "(stereo unspecified)", "cell shape (Z-score)": "0.462 ± 0.48"}, {"smiles": "COC(=O)Nc1nc2cc(SC(C)C)ccc2[nH]1", "cell shape (Z-score)": "-4.88 ± 0.16"}, {"smiles": "O=C(O)c1ccc(NCc2nc3cc4ccccc4cc3[nH]2)cc1", "cell shape (Z-score)": 1.43}, {"smiles": "COc1cc(C[C@@H]2COC(c3ccc(O[C@@H]4O[C@H](CO)[C@@H](O)[C@H](O)[C@H]4O)c(OC)c3)[C@@H]2CO)ccc1O[C@@H]1O[C@H](CO)[C@@H](O)[C@H](O)[C@H]1O", "note": "(stereo partly specified)", "cell shape (Z-score)": 2.98}, {"smiles": "CC(/C=C/C1(O)C(C)CC(O)CC1(C)C)OC1OC(CO)C(O)C(O)C1O", "note": "(stereo unspecified)", "cell shape (Z-score)": 0.819}]}]}
